Experimental data published in PubChem BioAssay (EPA / NIEHS).
Results filed as inconclusive are left out. Activity calls are given as the source filed them. The calls were made as follows: active = hit-call score of the fitted dose curve at least 0.9, where 1 is the maximum; inconclusive = response in the unintended direction; inactive = score below 0.9.

Assay: Tanguay_ZF_120hpf_CIRC_legacy: (Legacy) Oregon State University Tanguay Lab 120 Hour Post-fertilization zebrafish Assay for Circulatory Malformation (AID 2283651)
Method: Tanguay_ZF_120hpf_legacy is a whole embryo, multiplexed endpoint assay using zebrafish larvae exposed for 120 hours post fertilization on a 96-well plate.Tanguay_ZF_120hpf_CIRC_legacy is one of one assay component(s) measured or calculated from the Tanguay_ZF_120hpf_legacy assay. It is designed to make measurements of zebrafish development as detected with brightfield microscopy of developing zebrafish embryos.Data from the assay component Tanguay_ZF_120hpf_CIRC_legacy was analyzed into 1 assay endpoints. This assay endpoint, Tanguay_ZF_120hpf_CIRC_legacy, was analyzed in the positive analysis fitting direction relative to DMSO as the negative control and baseline of activity. Using a type of morphology reporter, gain-of-signal activity can be used to understand changes in developmentals as they relate to the whole embryo. To generalize the intended target to other relatable targets, this assay endpoint is annotated to the zebrafish development intended target family, where the subfamily is angiogenesis.
Zebrafish husbandry: Tropical 5D wild-type adult zebrafish were housed in at an approximate density of 1000 per 100 gallon tank at the Sinnhuber Aquatic Research Laboratory, Oregon State University, Corvallis, OR. Each tank was kept at standard laboratory conditions of 28C on a 14-h light/10-h dark photoperiod in fish water consisting of reverse osmosis water supplemented with a commercially available salt (Instant Ocean). Spawning funnels were placed into the tanks the night prior, and embryos were collected and staged. To increase bioavailability, the chorion was enzymatically removed using pronase (63.6mg/ml, >/= 3.5U/mg, Sigma-Aldrich: P5147) at 4 hours post fertilization (hpf) using a custom automated dechorionator.Chemical exposures: Six hpf dechorionated embryos were placed 1 embryo per well in a 96-well plate prefilled with 90 ul of EM using automated embryo placement systems (AEPS). Ten microliters of each row of dilution plate 2 was added to 2 exposure plates. The final DMSO concentration used was 0.64% (vol/vol). Thirty-two embryos were also exposed to 5uM trimethyltin chloride (positive control). Plates were sealed to prevent evaporation and foil covered to reduce light exposure and kept in a 28C incubator. Embryos were statically exposed until 120 hpf. At 24 hpf, embryos were assessed for photomotor response using a custom photomotor response analysis tool (PRAT) and for developmental toxicity endpoints (MO24: mortality at 24 hpf, DP: developmental progression, SM: spontaneous movement, and NC: notochord distortion). At 120 hpf, locomotor activity was measured using Viewpoint Zebralab and assessed for 18 endpoints. Zebrafish acquisition and analysis program (ZAAP), a custom program designed to inventory, acquire, and manage zebrafish data, was used to collect developmental endpoints as either present or absent (i.e., binary responses were recorded). If mortality occurred for an embryo (at either 24 or 120 hpf), the non-mortality endpoints were not measured.
In the case of OC1CCC(C2CCCCC2)CC1 (stereo not given), the outcome is reported as “inactive”. In the case of CC(C)(C)c1cc(C(C)(C)C)c(O)c(C(C)(C)C)c1, the outcome is reported as “inactive”. With C[C@@H]1C[C@H]2[C@@H]3CCC4=CC(=O)C=C[C@]4(C)[C@@]3(F)[C@@H](O)C[C@]2(C)[C@@]1(O)C(=O)COP(=O)(O)O the outcome was “inactive”. In the case of CN(C)C=O, the outcome is reported as “inactive”. In the case of CCN(CC)CCNc1ccc(CNC=O)c2sc3ccc(OC)cc3c(=O)c12, the outcome is reported as “inactive”. In the case of c1ccc2cc3c(ccc4ccccc43)cc2c1, the outcome is reported as “inactive”. With CCCCCCCCCCCCN1CCCC1=O the outcome was “inactive”. In the case of CCOC(=O)CC(O)(CC(=O)OCC)C(=O)OCC, the outcome is reported as “inactive”. For Oc1cc2ccccc2c2ccccc12, the AC50 was 10.2 µM (active). With CCCCOCCO the outcome was “inactive”. With CC#C[C@]1(O)CC[C@H]2[C@@H]3CCC4=CC(=O)CCC4=C3[C@@H](c3ccc(N(C)C)cc3)C[C@@]21C the outcome was “inactive”. For CC[C@H](c1ccc(O)cc1)[C@@H](CC)c1ccc(O)cc1, the outcome was “inactive”. For CC(C)CCCCCCOC(=O)CCCCC(=O)OCCCCCCC(C)C, the outcome was “inactive”. In the case of CCc1ccc(CCOc2ccc(CC3SC(=O)NC3=O)cc2)nc1 (stereo not given), the outcome is reported as “inactive”. For CCCCCCC(=O)O, the outcome was “inactive”. For OCCC(F)(F)C(F)(F)C(F)(F)C(F)(F)C(F)(F)C(F)(F)F, the outcome was “inactive”. For O=C(OCCOCCOC(=O)c1ccccc1)c1ccccc1, the outcome was “inactive”. For O=c1c(-c2ccc(O)cc2)coc2cc(O)ccc12, the outcome was “inactive”. With O=[N+]([O-])c1ccc(O)cc1 the outcome was “inactive”. With O=C(O)Cc1cc(I)c(Oc2cc(I)c(O)c(I)c2)c(I)c1 the outcome was “inactive”. With C=C(C)C(=O)OCCC(F)(F)C(F)(F)C(F)(F)C(F)(F)C(F)(F)C(F)(F)F the outcome was “inactive”. With CCCCCCCCCCCCCCCS(=O)(=O)Oc1ccccc1 the outcome was “inactive”. In the case of O=C(O)c1ccccc1C(c1ccc(O)cc1)c1ccc(O)cc1, the outcome is reported as “inactive”. In the case of CC(C)(C)CC(C)(C)c1ccc(O)c(-n2nc3ccccc3n2)c1, the outcome is reported as “inactive”. In the case of CN1CCN(c2ccccc2/C=C2\SCCN(c3ccc(Cl)c(Cl)c3)C2=O)CC1, the outcome is reported as “inactive”. In the case of CC(C)(C)c1ccc(O)c(C(C)(C)C)c1, the outcome is reported as “inactive”. With CCCCCCCCCCCCc1ccccc1S(=O)(=O)O the outcome was “inactive”. With CC[C@H](C)[C@@H](C(=O)O)n1sc2ccccc2c1=O the outcome was “inactive”. With CC(=O)CC(C)(C)O the outcome was “inactive”. In the case of CCCCC(CC)COC(=O)CCCCC(=O)OCC(CC)CCCC (stereo not given), the outcome is reported as “inactive”. In the case of CCc1nn(C2CCCCC2)c2cc(C3(C#N)CCC(C(=O)O)CC3)ccc12 (stereo not given), the outcome is reported as “inactive”. In the case of c1ccc2c(c1)ccc1ccccc12, the outcome is reported as “inactive”. For CCCCC(CC)COC(=O)CCCCC(=O)OCc1ccccc1 (stereo not given), the outcome was “inactive”. In the case of CCCOC(=O)c1ccc(O)cc1, the AC50 is reported as 40.1 µM (active). In the case of CCC(=C(c1ccc(O)cc1)c1ccc(OCCN(C)C)cc1)c1ccccc1, the outcome is reported as “inactive”. For CCCCCCCC(=O)O, the outcome was “inactive”. For CCCOc1sc(C(=O)N2CCC(c3cc(CN)ccc3F)CC2)c(C)c1Br, the outcome was “inactive”. For Oc1cccc(O)c1, the outcome was “inactive”. For OCCC(F)(F)C(F)(F)C(F)(F)C(F)(F)C(F)(F)C(F)(F)C(F)(F)C(F)(F)F, the outcome was “inactive”. For CCCCCCCCC(=O)O, the outcome was “inactive”.
